Reference: PubChem BioAssay (Tox21)
Where “and” joins values, the source holds several entries; their conditions need not be identical. Identical values can stand only once. Inconclusive results are not listed. Some compounds were tested as several samples or in several runs, with calls that do not always agree. Calls of active or inactive are those of the source. The call rests on the fitted dose curve; in most records, active means well fitted curve in the direction sought with a large enough effect in the repeat runs; inconclusive means weak or mixed curves; inactive means no such curve, though single readings can be large; an effect the other way counts as inactive or inconclusive.

Legend:
[1] = A CellTox Green Cytotoxicity Assay to monitor cytotoxicity in HEK293 cells - 40 hour (AID 1224871); further: nearly all actives have a fitted effect of over 45% in size; further: potency means the concentration at half of the fitted maximal effect
In short: (§1)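 Tox21 screen in HEK293: membrane-impermeant cyanine dye fluoresces on binding dead-cell DNA; compound pinned 5 h post-seeding, plates held at 37 C, signal read repeatedly through 40 h.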

[2] = qHTS RealTime-Glo MT Cell Viability Assay in HEK293 cells - 16 hour (AID 1224872); further: nearly all actives have a fitted effect of over 50% in size; further: potency means the concentration at half of the fitted maximal effect
In short: (§2)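 Quantitative high-throughput screen of the Tox21 10K library in HEK293: cells and RealTime-Glo reagents plated together, compound added at 5 h, luminescence monitored through 40 h at 37 C.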

[3] = qHTS RealTime-Glo MT Cell Viability Assay in HepG2 cells - 8 hour (AID 1224873); further: nearly all actives have a fitted effect of over 55% in size
In short: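 HepG2 cells mixed with RealTime-Glo MT reagents (NanoLuc plus cell-permeant prosubstrate) were seeded at 600 cells/well, incubated 5 h at 37 C/5% CO2, then pinned with compounds in DMSO; nonlytic luminescence tracked viability during 40 h treatment.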

[4] = qHTS RealTime-Glo MT Cell Viability Assay in HEK293 cells - 40 hour (AID 1224874); settings: RealTime-Glo luminescence; max response: stronger effect = lower value; further: nearly all actives have a fitted effect of over 50% in size; further: potency means the concentration at half of the fitted maximal effect
In short: (§3)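 HEK293 + NanoLuc + prosubstrate, 600 cells/well; 5 h, 37 C/5% CO2; compound 23 nL in DMSO by pintool; 37 C; luminescence read at 0, 8, 16, 24, 32 and 40 h time points.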

[5] = A CellTox Green Cytotoxicity Assay to monitor cytotoxicity in HEK293 cells - 24 hour (AID 1224875); further: series mostly up to about 77 µM; nearly all actives have a fitted effect of over 45% in size
In short: as §1

[6] = A CellTox Green Cytotoxicity Assay to monitor cytotoxicity in HepG2 cells - 16 hour (AID 1224876); further: nearly all actives have a fitted effect of over 45% in size
In short: (§4)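 Measurements at 0, 8, 16, 24, 32 and 40 h of treatment captured CellTox Green fluorescence in HepG2 cells that had been co-plated with reagent and preincubated 5 h at 37 C/5% CO2.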

[7] = qHTS RealTime-Glo MT Cell Viability Assay in HepG2 cells - 32 hour (AID 1224877); further: nearly all actives have a fitted effect of over 55% in size
In short: (§5)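 Compound treatment began 5 h after plating HepG2 cells (600/well) with NanoLuc luciferase and prosubstrate. Plates stayed at 37 C for 40 h; luminescence was captured at six time points, 0 h through 40 h.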

[8] = A CellTox Green Cytotoxicity Assay to monitor cytotoxicity in HepG2 cells - 24 hour (AID 1224878); further: nearly all actives have a fitted effect of over 45% in size
In short: as §4

[9] = A CellTox Green Cytotoxicity Assay to monitor cytotoxicity in HepG2 cells - 40 hour (AID 1224879); further: nearly all actives have a fitted effect of over 40% in size; further: potency means the concentration at half of the fitted maximal effect
In short: as §4

[10] = qHTS RealTime-Glo MT Cell Viability Assay in HEK293 cells - 0 hour (AID 1224880); further: nearly all actives have a fitted effect of over 45% in size; further: potency means the concentration at half of the fitted maximal effect
In short: as §3

[11] = A CellTox Green Cytotoxicity Assay to monitor cytotoxicity in HEK293 cells - 32 hour (AID 1224881); further: nearly all actives have a fitted effect of over 40% in size
In short: as §1

[12] = A CellTox Green Cytotoxicity Assay to monitor cytotoxicity in HepG2 cells - 0 hour (AID 1224882); further: nearly all actives have a fitted effect of over 35% in size
In short: as §4

[13] = A CellTox Green Cytotoxicity Assay to monitor cytotoxicity in HepG2 cells - 32 hour (AID 1224883); further: nearly all actives have a fitted effect of over 50% in size
In short: as §4

[14] = A CellTox Green Cytotoxicity Assay to monitor cytotoxicity in HEK293 cells - 8 hour (AID 1224884); further: nearly all actives have a fitted effect of over 35% in size
In short: as §1

[15] = qHTS RealTime-Glo MT Cell Viability Assay in HepG2 cells - 16 hour (AID 1224885); further: nearly all actives have a fitted effect of over 50% in size
In short: as §5

[16] = qHTS RealTime-Glo MT Cell Viability Assay in HEK293 cells - 24 hour (AID 1224886); further: nearly all actives have a fitted effect of over 50% in size; further: potency means the concentration at half of the fitted maximal effect
In short: as §2

[17] = qHTS RealTime-Glo MT Cell Viability Assay in HEK293 cells - 8 hour (AID 1224887)
In short: as §3

[18] = A CellTox Green Cytotoxicity Assay to monitor cytotoxicity in HEK293 cells - 16 hour (AID 1224888); further: nearly all actives have a fitted effect of over 35% in size
In short: as §1

[19] = qHTS RealTime-Glo MT Cell Viability Assay in HepG2 cells - 0 hour (AID 1224889); further: nearly all actives have a fitted effect of over 50% in size; further: potency means the concentration at half of the fitted maximal effect
In short: as §5

[20] = A CellTox Green Cytotoxicity Assay to monitor cytotoxicity in HepG2 cells - 8 hour (AID 1224890); further: nearly all actives have a fitted effect of over 45% in size
In short: as §4
On the % scale 0 is the no-effect control and ±100 the full control effect.

CCCCCCCCCCC(CO)CCCCCCCC (configuration not stated)
inactive: Potency [1] | Potency [2] | Potency [3] | max response [4] 5.36% and 2.58% | Potency [5] | Potency [6] | Potency [7] | Potency [8] | Potency [9] | Potency [10] | Potency [11] | Potency [12] | Potency [13] | Potency [14] | Potency [15] | Potency [16] | Potency [17] | Potency [18] | Potency [19] | Potency [20]

C=CCNCC=C
inactive: Potency [1] | Potency [2] | Potency [3] | max response [4] 4.5% and 4.18% | Potency [5] | Potency [6] | Potency [7] | Potency [8] | Potency [9] | Potency [10] | Potency [11] | Potency [12] | Potency [13] | Potency [14] | Potency [15] | Potency [16] | Potency [17] | Potency [18] | Potency [19] | Potency [20]

Brc1nc2ccccc2s1
inactive: Potency [1] | Potency [2] | Potency [3] | max response [4] 0.941% and 3.88% | Potency [5] | Potency [6] | Potency [7] | Potency [8] | Potency [9] | Potency [10] | Potency [11] | Potency [13] | Potency [14] | Potency [15] | Potency [16] | Potency [18] | Potency [19] | Potency [20]

O=C(O)c1cc(=O)[nH]c(=O)[nH]1
inactive: Potency [1] | Potency [2] | Potency [3] | max response [4] 10.8% and 0.747% | Potency [5] | Potency [6] | Potency [7] | Potency [8] | Potency [9] | Potency [10] | Potency [11] | Potency [12] | Potency [13] | Potency [14] | Potency [16] | Potency [18] | Potency [19] | Potency [20]

Cc1ccc(C(C)(C)C)cc1
inactive: Potency [1] | Potency [2] | Potency [3] | max response [4] 0.538% | Potency [5] | Potency [6] | Potency [7] | Potency [8] | Potency [9] | Potency [10] | Potency [11] | Potency [12] | Potency [14] | Potency [15] | Potency [16] | Potency [17] | Potency [18] | Potency [19] | Potency [20]

CCCCCCCC/C=C\CCCCCCCC(=O)O
inactive: Potency [1] | Potency [2] | Potency [3] | max response [4] 12.6% and 4.42% | Potency [5] | Potency [6] | Potency [7] | Potency [8] | Potency [9] | Potency [10] | Potency [11] | Potency [12] | Potency [14] | Potency [16] | Potency [18] | Potency [19] | Potency [20]

C=CC(C)(O)CCC=C(C)C (configuration not stated)
inactive: Potency [1] | Potency [2] | Potency [3] | max response [4] 3.03% and 9.35% | Potency [5] | Potency [6] | Potency [7] | Potency [8] | Potency [9] | Potency [10] | Potency [11] | Potency [12] | Potency [14] | Potency [16] | Potency [18] | Potency [19] | Potency [20]

CCCCCC1C(=O)CCC1CC(=O)OC (configuration not stated)
inactive: Potency [1] | Potency [2] | Potency [3] | max response [4] 0.863% and -10.7% | Potency [5] | Potency [6] | Potency [7] | Potency [8] | Potency [9] | Potency [10] | Potency [12] | Potency [13] | Potency [14] | Potency [15] | Potency [16] | Potency [17] | Potency [18] | Potency [19] | Potency [20]

CC(=O)O[C@]1(C(C)=O)CC[C@H]2[C@@H]3C=C(Cl)C4=CC(=O)CC[C@]4(C)[C@H]3CC[C@@]21C
inactive: Potency [1] | Potency [3] | Potency [5] | Potency [6] | Potency [7] | Potency [8] | Potency [9] | Potency [11] | Potency [12] | Potency [13] | Potency [14] | Potency [17] | Potency [18] | Potency [20]
active: Potency [2] 21.8 µM | Potency [4] 21.8 µM and 10.7 µM | Potency [10] 2.18 µM and 1.69 µM | Potency [16] 21.8 µM | Potency [19] 346 nM and 477 nM

C/C=C/C(=O)N(CC)c1ccccc1C
inactive: Potency [1] | Potency [2] | Potency [3] | max response [4] 1.07% and 4.13% | Potency [5] | Potency [6] | Potency [7] | Potency [8] | Potency [9] | Potency [10] | Potency [11] | Potency [12] | Potency [13] | Potency [14] | Potency [15] | Potency [16] | Potency [18] | Potency [19] | Potency [20]

O=C(O)CCCCCCCCCCCC(=O)O
27.1 µM (active) and inactive: Potency [1]
48.2 µM (active) and inactive: Potency [9]
inactive: Potency [2] | Potency [3] | max response [4] 7.31% | Potency [5] | Potency [6] | Potency [7] | Potency [8] | Potency [10] | Potency [11] | Potency [14] | Potency [15] | Potency [16] | Potency [18] | Potency [19] | Potency [20]

NC[C@H](O)c1ccc(O)c(O)c1
inactive: Potency [1] | Potency [2] | Potency [3] | max response [4] -0.0212% and 2.99% | Potency [5] | Potency [6] | Potency [7] | Potency [8] | Potency [9] | Potency [10] | Potency [12] | Potency [13] | Potency [14] | Potency [15] | Potency [16] | Potency [17] | Potency [18] | Potency [19] | Potency [20]
